CD40 NFkB inh – inhibitors of CD40-induced NF-kB signaling, primary screen, BL2 cells, luciferase reporter, single point; 0.94% of 83,000 active; CD40L-induced, 4 h; AID 1053188, 2014; inhibition, % at 10 µM;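 active = mean inhibition of at least 50% with a set share of replicates also reaching that level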;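 also: 0% = neutral control wells and 100% = IKK inhibitor VII at 50 µM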
The depositor's hits bear a star; + = active, no number; ! = not confirmed by another sample; [ ] = another dose, or the depositor's remark. The entries come from a sample that favours hits as a whole.

SMILES	CD40 NFkB inh
CCC(=O)c1ccc2c(c1)OCCO2	0
O=C1CN(S(=O)(=O)Cc2ccccc2)C[C@H]2[C@@H](c3ccc(C#Cc4ccccc4)cc3)[C@H](CO)N12	15[25 µM]
O=C1N[C@H](c2ccccc2)COCc2cnnn2CC[C@H]1Cc1ccc(C(F)(F)F)cc1	-11[25 µM]
C[C@@H]1CN([C@H](C)CO)C(=O)Cc2cc(NC(=O)Cc3cn(C)c4ccccc34)ccc2O[C@H]1CN(C)Cc1ccc(C(F)(F)F)cc1	72*[25 µM]
COC(=O)[C@H](C)NC(=O)Nc1ccc(S(N)(=O)=O)cc1	14
Cc1nc(Nc2nc3ccccc3o2)nc2c1CCC2	+
c1ccc(C(O[C@@H]2CCCN(CCc3ccc4c(c3)OCO4)C2)c2ccccc2)cc1	-8[25 µM]
OCCN1CCN(CCCN2c3ccccc3Sc3ccc(C(F)(F)F)cc32)CC1	51*
Cn1c(CO)nc2cc(N)ccc21	50*
CO[C@@H]1CN(C)C(=O)c2cc(NS(=O)(=O)Cc3ccccc3)ccc2OC[C@@H](C)N(Cc2nccs2)C[C@H]1C	-5[25 µM]
COc1ccc2c3c([nH]c2c1)[C@@H](CO)N(C(=O)CC1CC1)CC31CN(Cc2cccnc2)C1	-6[25 µM]
CC(C)NC(=O)N(C)C[C@H]1Oc2ccc(NS(C)(=O)=O)cc2C(=O)N(C)C[C@H]1C	5
Cc1ccc(/C=C/c2nc3ccccc3s2)s1	75*
C#C[C@]1(O)CC[C@H]2[C@@H]3CCc4cc(OC)ccc4[C@H]3CC[C@@]21C	10
C/C=C/c1ccc([C@H]2[C@@H](CO)N(CC3CC3)[C@@H]2CN(C(C)=O)C(C)C)cc1	0[25 µM]
C[C@@H]1CN([C@@H](C)CO)C(=O)c2c(c3ccccc3n2C)-c2ccccc2CO[C@@H]1CN(C)Cc1ccc(Oc2ccccc2)cc1	1[25 µM]
CCCNC(=O)N1[C@H](CO)[C@H](c2ccccc2-c2cccc(OC)c2)[C@@H]1C#N	36[25 µM]
CNC[C@H]1Oc2c(NC(=O)NC(C)C)cccc2C(=O)N(C)C[C@@H]1C	0
COc1ccc2c3c([nH]c2c1)[C@@H](CO)NCC31CCN(C(=O)c2ccccc2)CC1	2[25 µM]
N#Cc1ccc(-c2ccc3c(c2)[C@H]2[C@H](CCN2C(=O)C2CC2)[C@@H](CO)N3)cc1	68*
CC(=O)c1ccc(N2CCN(C(=O)Cc3cccs3)CC2)cc1	-18
COc1ccc2[nH]cc(C3N4CC5(C)CN3CC(C)(C4)C5=O)c2c1 (centres undefined)	8
N#CC1(NC(=O)COC(=O)c2ccc(Cl)nc2)CCCCC1	3
COc1ccccc1CN1CC[C@@H]2[C@H]1c1cc(C3=CCCCC3)ccc1N[C@@H]2CO	-7[25 µM]
CS(=O)(=O)N1[C@@H]2CN(CC3CC3)C[C@H]1C2c1ccc(Br)cc1 (some centres undefined)	-15
SMILES	CD40 NFkB inh
O=C(C[C@@H]1CC[C@H]2NC[C@H](O)COC[C@@H]2O1)N1CCc2ccccc2C1	-7[25 µM]
C[C@H](CO)N1C[C@H](C)[C@H](CN(C)C(=O)c2ccncc2)OCc2cn(nn2)CCCC1=O	2[25 µM]
CC(=O)N(C)C[C@@H]1Oc2ccc(N(C)C)cc2CC(=O)N(C)C[C@H]1C	3
Cc1ccc(P(=O)(CSC(=N)N)c2ccc(C)cc2)cc1	61*
CO[C@@H]1CN(C)C(=O)c2ccc(NS(=O)(=O)c3cccc(Cl)c3)cc2OC[C@@H](C)N(C(=O)Cc2cccnc2)C[C@H]1C	-4[25 µM]
CO[C@H]1CN(C)C(=O)c2ccc(NC(C)=O)cc2OC[C@@H](C)N(Cc2cccc(F)c2)C[C@H]1C	-6[25 µM]
CCCNC(=O)N1CC2(C1)[C@@H](c1ccccc1)[C@@H](CO)N2CC1CCOCC1	-10[25 µM]
C[C@@H]1CCCCO[C@@H](CN(C)S(C)(=O)=O)[C@H](C)CN([C@@H](C)CO)C(=O)c2cc(NC(=O)NC3CCCCC3)ccc2O1	0[25 µM]
O=C(C[C@H]1C[C@@H]2c3cc(NC(=O)C4CCC4)ccc3O[C@@H]2[C@@H](CO)O1)NCCc1ccccc1	2[25 µM]
O=C(N/N=C/c1ccc2c(c1)OCO2)c1ccc2c(c1)OCO2	-62
CSc1ncc(Cl)c(C(=O)Nc2nnc(SC)s2)n1	-2
N#C[C@H]1[C@@H](c2ccccc2C2=CCCC2)[C@H](CO)N1C(=O)C1CCCC1	-5[25 µM]
O=C(C1CCOCC1)N1C[C@@H]2[C@H](c3ccccc31)[C@H](CO)N2Cc1ccc(Cl)cc1	-8[25 µM]
N#Cc1ccc(-c2ccc(C3[C@@H]4CN(C(=O)C5CCCC5)C[C@H]3N4)cc2)cc1 (some centres undefined)	3
C[C@H](CO)N1C[C@H](C)[C@H](CN(C)Cc2cccc(C(F)(F)F)c2)OCc2ccccc2-c2ccccc2C1=O	15[25 µM]
CCCNC(=O)N1CC2(C1)[C@@H](c1ccccc1)[C@@H](CO)N2C(=O)c1cccnc1	-7[25 µM]
CCOC(=O)c1nc(S(C)(=O)=O)ncc1Cl	108*
c1cc2nncn2nc1N1CCCC1	12
CC(C)NC(=O)N1[C@H](CO)[C@@H](c2ccc(C#CC3CCCCC3)cc2)[C@@H]1C#N	19
C[C@@H]1CN(C)C(=O)c2cccc(NS(C)(=O)=O)c2O[C@@H]1CN(C)C	0
COc1ccc(-c2cc(NC=O)c3ncc(-c4cccc(C(=O)N(C)C)c4)n3c2)cn1	-20
O=C(CN1CCN(Cc2ccccc2)C1=O)NCc1cccs1	0
N#C[C@H]1[C@H](c2ccc(C#Cc3ccccc3F)cc2)[C@@H](CO)N1C(=O)C1CCCC1	56*
Cc1cc(C)c2c(N)c(C(=O)Nc3nccs3)sc2n1	70*
C[C@@H]1CN([C@@H](C)CO)C(=O)c2c(c3ccccc3n2C)-c2ccccc2CO[C@@H]1CN(C)C(=O)Nc1cccc(C(F)(F)F)c1	24[25 µM]
SMILES	CD40 NFkB inh
COCCN(C[C@H]1N[C@H](CO)[C@H]1c1ccc(-c2ccc(F)cc2)cc1)C(C)=O	10[25 µM]
O=S(=O)(c1cccc2cccnc12)N1CCN(c2ccccn2)CC1	11
O=C(/C=C/c1ccccc1)CC(O)(c1ccccc1)C(F)(F)F (centres undefined)	22
COc1ccc(-c2ccc([C@@H]3[C@H](C#N)N(C(=O)NC4CCCC4)[C@H]3CO)cc2)cc1	4
CSc1nnc(NC(=O)c2nc(S(=O)(=O)Cc3ccccc3)ncc2Cl)s1	102*
COc1ccc2cc(-c3cc(C(=O)O)c4ccccc4n3)ccc2c1	83*
Cc1ccc(-c2cc(C(=O)N3CC(C)OC(C)C3)c3ccccc3n2)o1 (centres undefined)	114*
CC1(C)CC(Nc2ccc(Nc3ccccc3)cc2)CC(C)(C)N1	100*
CCCN1[C@@H]2c3ccc(-c4cccc(F)c4)c(=O)n3C[C@H]1[C@H](CO)[C@H]2C(=O)N(C)C	-1[25 µM]

Source: PubChem
